An excerpt weighted towards active compounds, which were near 21% of everything screened.
Shiga inhibitor – inhibitors of Shiga toxin in Vero cells; AID 2315; Vero cells, Shiga toxin protein synthesis inhibition reporter; inhibition, % at 38.7 µM; 9.2% of 290,000 active; in the data active = inhibition mostly above about 28%, no sharp cut-off; inactive = mostly below about 43%
Pf growth 96h – P. falciparum growth inhibition at 96 hour, primary screen for plastid delayed-death inhibitors; P. falciparum luciferase reporter growth, 96 h; Potency, µM (series often up to 28.7 µM), most hits filed as inhibitors; 6.9% of 320,000 active; AID 504834; active = well fitted inhibition curve with a large enough effect; inconclusive = small, poorly fitted or top-dose-only effect, or another doubt; inactive = no such curve, though single readings can be large or run the other way
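Erythrocytes infected with luciferase-expressing P. falciparum were dispensed at 2% hematocrit and 0.05% parasitemia (final), then incubated with compounds 96 hours at 37 C in 5% CO2. Luminescence after detection reagent addition reported growth.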
CHX counter – affects cycloheximide protein synthesis inhibition readout, counter-screen; cell reporter, cycloheximide protein synthesis inhibition counterscreen; 12% of 300,000 active; AID 2314; max response, %; in the data active = max response mostly above about 13%, no sharp cut-off; inactive = mostly below about 14%; also: read at 38.3 µM for the half of the compounds with a filed dose
Pf growth 48h – inhibits P. falciparum growth in the first generation, 48 h; P. falciparum luciferase growth in erythrocytes, 48 h; Potency, µM (doses to about 28.7 µM), most hits filed as inhibitors; 5.9% of 310,000 active; AID 504832; active = well fitted inhibition curve with a large enough effect; inconclusive = small, poorly fitted or top-dose-only effect, or another doubt; inactive = no such curve, though single readings can be large or run the other way
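Compounds are pin-transferred into medium, infected erythrocytes (2% hematocrit, 0.1% parasitemia final) are added, and plates sit one parasite generation at 37 C in 5% CO2. Detection reagent is then added and luminescence measured.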
NS1 inh – influenza NS1 inhibition; 0.4% of 270,000 active; AID 2326; Potency, µM (titrated, usually from 46.1 µM); also: actives are rising curves; nearly all actives have a fitted effect of over 50% in size
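OD600 was taken as the measure of yeast growth restored by compound in an NS1-expressing S. cerevisiae strain. Cells had been washed out of glucose medium and diluted 1:100 into galactose -URA medium, pH 6.0.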
SARS PLpro yeast – SARS-CoV PLP inhibition in yeast; AID 485353; Potency, µM (top dose mostly 32.9 µM), usual class: activators; S. cerevisiae expressing SARS-CoV PLpro, growth rescue; 0.19% of 330,000 active; also: nearly all actives have a fitted effect of over 55% in size
Each line names hits and unclear results; the compound was inactive in the other large screens; ! = not confirmed by another sample. Unless noted, calls follow the shape of the full dose curve.

CCCCC(=O)Nc1nc(C)c(-c2csc(Nc3cc(OC)ccc3OC)n2)s1	Pf growth 96h inconclusive, Pf growth 48h 1.04µM
CCOc1cc(/C=C2/C(=N)N3C=CSC3=NC2=O)ccc1OCCCOc1ccccc1C	Pf growth 96h inconclusive, CHX counter 37.6, Pf growth 48h inconclusive
COc1ccc(-c2oc3ccccc3c(=O)c2OC(C)=O)cc1	Shiga inhibitor 68.2, Pf growth 96h inconclusive, CHX counter 33.9, Pf growth 48h inconclusive (no result: NS1 inh)
CCCc1nnc(NC(=O)Nc2ccc(OC)cc2)s1	CHX counter 24
Cc1ccccc1NC(=S)N1CCN(Cc2ccccc2)CC1	Pf growth 96h 1.2µM
COc1ccc(OC)c(NC(=O)C(=O)c2cn(CC(=O)N3CCCC3)c3ccccc23)c1	Pf growth 96h 4.7µM, Pf growth 48h 9.3µM
Nc1ccc2ncccc2c1N	Shiga inhibitor 42, Pf growth 96h inconclusive, CHX counter 28, Pf growth 48h inconclusive
Cc1ccc(CNC(=S)Nc2ccc(NS(=O)(=O)c3ccc(C)cc3)cc2)cc1	Pf growth 96h 10µM
Cc1ccc(C(=O)Nn2cnc3ccccc3c2=O)cc1C	Shiga inhibitor 83, CHX counter 44
Cc1ccc(N=C(NOCc2ccc(Cl)cc2Cl)c2nonc2N)c(C)c1	Pf growth 96h 12µM (no result: Pf growth 48h)
CCN1CCN(C(=S)NC(CC(=O)c2ccccc2)c2ccccc2)CC1 (configuration not stated)	Pf growth 96h inconclusive
C/C(CC(=O)Nc1ccc(C)c(Cl)c1)=N\NC(=O)c1ccco1	Shiga inhibitor 94, CHX counter 45
COc1ccc(C(=O)CC(=O)C(=O)Nc2ccccc2C(F)(F)F)cc1	none (no result: Pf growth 48h)
CC(=O)c1cccc(OCC(O)CNCCc2ccc(Cl)cc2)c1 (configuration not stated)	none
O=C(CN1C(=O)c2cccc([N+](=O)[O-])c2C1=O)N1CCN(S(=O)(=O)c2ccccc2)CC1	none (no result: Shiga inhibitor, CHX counter, NS1 inh)
Cc1nn2c(-c3cccnc3)ccnc2c1-c1ccccc1	Shiga inhibitor 41, CHX counter 25
CC1CCCCN1CCCNC(=O)c1nn(C)c2c1CS(=O)(=O)c1ccccc1-2 (configuration not stated)	Pf growth 96h 11.7µM
COc1ccccc1-c1c(C(F)(F)F)oc2cc(OS(C)(=O)=O)ccc2c1=O	CHX counter 25
Cc1ccc(NC(=O)c2sc(Cl)nc2-c2ccccc2)cc1C	none (no result: Pf growth 96h)
CC(C)(C)OC(=O)N/N=C/c1ccc(Br)cc1	Shiga inhibitor 105, CHX counter 40 (no result: NS1 inh)
CCOc1ccc2nc(N(CCN(CC)CC)C(=O)c3ccc([N+](=O)[O-])cc3)sc2c1	none (no result: NS1 inh)
COc1ccc(C2(C)NC(=O)NC2=O)cc1OC (configuration not stated)	none
CCC(C)NC(=O)COC(=O)c1ccc(Cl)cc1O (configuration not stated)	none (no result: NS1 inh)
CC(C)CCNC(=O)c1sc2ccc(S(=O)(=O)N3CCCCC3)cc2c1N	Pf growth 48h 13µM, NS1 inh inconclusive
COC(=O)c1nc2ccc(N3CCOCC3)cc2c(C)c1C(=O)OC	Shiga inhibitor 57.1 (no result: NS1 inh)
CC(C)NC(=O)c1ccc(N(Cc2ccc(Cl)cc2)S(C)(=O)=O)cc1	Pf growth 96h 10.4µM
COc1ccc(CNc2ncnc3c2[nH]c2ccccc23)cc1	Pf growth 96h 1.7µM, Pf growth 48h 2.3µM
COc1ccc(-c2cc(OC)c3c(C)oc(C)c3c(=O)c2)cc1OC	Pf growth 48h 4.7µM
Cc1ccc(C(=O)Nc2ccccc2C(=O)O)cc1NC(=O)COc1c(C)cccc1C	Pf growth 48h inconclusive
CCC(=O)N/C(=N/c1nc(C)cc(C)n1)Nc1ccccc1	none
CC1(C)Cc2c(cnn2-c2cccc(F)c2)C(NC(=O)c2ccc(=O)[nH]n2)C1 (configuration not stated)	Pf growth 96h inconclusive
CCn1c(SCC(=O)N2CCCCC2C)nc2c1c(=O)n(C)c(=O)n2C (configuration not stated)	none
CCOc1cc(CNc2ccc3c(c2)CCC3)ccc1OC	CHX counter 35 (no result: Pf growth 48h)
CCC(C)NC(=O)CSc1nc2cc3c(cc2c(=O)n1Cc1ccc(C(=O)NCCc2ccc(OC)c(OC)c2)cc1)OCO3 (configuration not stated)	none (no result: Pf growth 96h, Pf growth 48h, NS1 inh, SARS PLpro yeast)
CC1CCN(S(=O)(=O)c2ccc3c(c2)N(CC(=O)NCCCN2CCCCC2)C(=O)CS3)CC1	Pf growth 48h inconclusive
Cc1ccc(S(=O)(=O)N(C)CC(=O)N(CC(C)C)C2CCS(=O)(=O)C2)cc1 (configuration not stated)	Pf growth 96h inconclusive (no result: Shiga inhibitor, CHX counter, NS1 inh)
CN(C)CCCNc1ccc(-c2cc(Nc3cccc(Cl)c3)ncn2)cn1	Pf growth 96h 0.93µM, Pf growth 48h 1.9µM
Cc1cc(NC(=O)CN2CCN(c3ccc(O)cc3)CC2)no1	Pf growth 96h 9.3µM, Pf growth 48h inconclusive
CC1CN(C(=O)COC(=O)c2ccc(Cl)c(S(=O)(=O)N3CCCCC3)c2)CC(C)O1 (configuration not stated)	none (no result: NS1 inh)
Cc1cccc(NC(=S)N/N=C/c2c[nH]c3ccccc23)c1	Shiga inhibitor 40.3, CHX counter 14.1, Pf growth 48h inconclusive
COc1ccc(Cl)cc1NC(=O)Nc1ccc(C(=O)N2CCCC2)cc1	Shiga inhibitor 55, CHX counter 17
CN(C)CCNC(=S)Nc1ccc(-c2nc3ccccc3[nH]2)cc1	Shiga inhibitor 122.4, Pf growth 96h inconclusive, CHX counter 46.0 (no result: NS1 inh)
COc1ccc(O)c(CN2CCN(CCc3ccccc3)C(CCO)C2)c1 (configuration not stated)	Pf growth 96h inconclusive
COc1ccc(C(=O)NC(=S)NCc2ccccc2)cc1OC	none
CC1(c2ccccc2)NC(=O)N(CC(=O)N2CCN(S(=O)(=O)c3ccccc3[N+](=O)[O-])CC2)C1=O (configuration not stated)	none
CCOC(=O)N1CCC(Nc2c(Nc3ccc(F)cc3)c(=O)c2=O)CC1	Pf growth 96h inconclusive, Pf growth 48h 10µM
COc1ccc(OC)c(CCNC(=O)C(C)n2nc(C)c3c(C)n(-c4ccccc4)nc3c2=O)c1 (configuration not stated)	Pf growth 96h 12µM
COc1ccc(N(Cc2ccccc2)S(=O)(=O)c2cccc(C(=O)Nc3ccccn3)c2)cc1	Pf growth 96h inconclusive, Pf growth 48h inconclusive (no result: Shiga inhibitor, CHX counter, NS1 inh)
CCOC(=O)c1ccc(N2CCN(c3ccc(F)cc3)CC2)c(NC(=O)Nc2cccc(OC)c2)c1	Pf growth 96h inconclusive, Pf growth 48h inconclusive
COc1cccc(OCc2cc(C(=O)N3C[C@H]4C[C@@H](C3)c3cccc(=O)n3C4)no2)c1	Shiga inhibitor 52, Pf growth 96h inconclusive, CHX counter 60
CCC(OC(=O)c1cccs1)C(=O)NCc1ccc(C)cc1 (configuration not stated)	Pf growth 96h inconclusive
CC(C)N(Cc1cc2ccccc2[nH]c1=O)C(=O)c1ccco1	none (no result: NS1 inh)
O=C(NNc1nc2c(F)cccc2s1)c1ccccc1	Pf growth 48h inconclusive (no result: NS1 inh)
COc1ccc(NC(=O)/C(C#N)=C/c2ccc(OCc3ccccc3F)cc2)cc1	none

Source: PubChem (National Center for Advancing Translational Sciences (NCATS))
